In PubChem BioAssay:
Active and inactive are the calls of the source. Unless noted, no rule for the calls is given here.

What was measured:
[1] = resazurin metabolic signal in HepG2 cells – cell-based, resazurin fluorescence, 24 h, PK04 Diversity Set, profiling panel (AID 1172); conditions: HepG2 viability, higher = more signal
[2] = budding yeast growth changes without added modifier – OD600, strain BY4716, 24 h, basal condition, primary screen (AID 1173); conditions: S. cerevisiae BY4716 growth, OD600, 24 h; higher = more signal, called active from +8 up or from −8 down
[3] = viability profiling in MM1S myeloma cells – cell-based, resazurin fluorescence, basal, 24 h, PK04 Diversity Set, profiling panel (AID 1174); conditions: higher = more signal, called active from +8 up or from −8 down;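 also: MM1S multiple myeloma cell line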
[4] = target: Dihydroorotate dehydrogenase (quinone), mitochondrial (Plasmodium falciparum (isolate 3D7)) (UniProt Q08210); experiment: inhibition of P. falciparum DHODH – biochemical, C-terminal His tag, absorbance 600 nm, primary screen (AID 1175); conditions: PfDHODH enzyme, DCIP absorbance 600 nm; higher = more signal, called active from +8 up or from −8 down;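 also: recombinant parasite enzyme with a five histidine tag at its C terminus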
Chain of Dihydroorotate dehydrogenase (quinone), mitochondrial (Plasmodium falciparum (isolate 3D7)) (Q08210 whole entry, looked up): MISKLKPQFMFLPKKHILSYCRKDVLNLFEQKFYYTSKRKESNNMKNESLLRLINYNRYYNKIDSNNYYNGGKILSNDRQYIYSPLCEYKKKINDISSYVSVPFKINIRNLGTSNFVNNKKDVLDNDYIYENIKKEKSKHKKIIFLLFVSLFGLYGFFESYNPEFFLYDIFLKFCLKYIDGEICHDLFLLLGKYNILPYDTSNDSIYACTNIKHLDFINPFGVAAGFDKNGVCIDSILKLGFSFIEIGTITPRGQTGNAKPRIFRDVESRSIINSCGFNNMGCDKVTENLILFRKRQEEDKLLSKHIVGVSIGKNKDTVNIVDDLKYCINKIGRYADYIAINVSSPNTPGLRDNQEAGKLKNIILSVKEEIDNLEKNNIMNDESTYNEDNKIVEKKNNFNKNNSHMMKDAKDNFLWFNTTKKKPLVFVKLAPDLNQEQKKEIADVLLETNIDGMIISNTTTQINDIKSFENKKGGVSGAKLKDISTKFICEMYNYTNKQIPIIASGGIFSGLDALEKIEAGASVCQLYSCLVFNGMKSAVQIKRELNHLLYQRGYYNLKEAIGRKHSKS

[5] = inhibition of PAO1 biofilm formation – strain PAO1, LB-PBS medium, absorbance 600 nm, primary screen (AID 1176); conditions: P. aeruginosa PAO1 growth/biofilm, A600, 12 h; higher = more signal
[6] = growth modulation of vineyard yeast isolate – strain RM11-1a, OD600, basal, 24 h, primary screen (AID 1177);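 also: cultures grown under basal conditions with no added stressor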; conditions: S. cerevisiae RM11-1a growth, OD600, 24 h; higher = more signal, called active from +8 up or from −8 down
[7] = growth of efflux-deficient E. coli DRC39 – strain DRC39, OD650, 24 h, E. coli filamentation inducers, primary screen (AID 1178);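 also: growth measured as culture turbidity by optical density at 650 nm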; conditions: E. coli DRC39 acrAB, higher = more signal, called active from +8 up or from −8 down
[8] = growth of efflux-deficient E. coli DRC39 – strain DRC39, OD650, 48 h, E. coli filamentation inducers, primary screen (AID 1179);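 also: screen aims at cell division blockers that make cells filament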; conditions: E. coli DRC39 delta-acrAB growth, higher = more signal, called active from +8 up or from −8 down
[9] = viability profiling in RPMI8226 myeloma cells – cell-based, resazurin fluorescence, basal, 24 h, PK04 Diversity Set, profiling panel (AID 1180); conditions: higher = more signal;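 also: RPMI8826 multiple myeloma cell line at 5000 cells per well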
[10] = target: E3 ubiquitin-protein ligase XIAP (Homo sapiens) (UniProt P98170); experiment: small molecules binding XIAP protein – biophysical, small-molecule microarray, fluorescence 635 nm, primary screen (AID 1181); conditions: higher = more signal;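 also: score merges 667 nm emission and signal to noise over triplicate slides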
Chain of E3 ubiquitin-protein ligase XIAP (Homo sapiens) (P98170 whole entry, looked up, the tested form may be a part): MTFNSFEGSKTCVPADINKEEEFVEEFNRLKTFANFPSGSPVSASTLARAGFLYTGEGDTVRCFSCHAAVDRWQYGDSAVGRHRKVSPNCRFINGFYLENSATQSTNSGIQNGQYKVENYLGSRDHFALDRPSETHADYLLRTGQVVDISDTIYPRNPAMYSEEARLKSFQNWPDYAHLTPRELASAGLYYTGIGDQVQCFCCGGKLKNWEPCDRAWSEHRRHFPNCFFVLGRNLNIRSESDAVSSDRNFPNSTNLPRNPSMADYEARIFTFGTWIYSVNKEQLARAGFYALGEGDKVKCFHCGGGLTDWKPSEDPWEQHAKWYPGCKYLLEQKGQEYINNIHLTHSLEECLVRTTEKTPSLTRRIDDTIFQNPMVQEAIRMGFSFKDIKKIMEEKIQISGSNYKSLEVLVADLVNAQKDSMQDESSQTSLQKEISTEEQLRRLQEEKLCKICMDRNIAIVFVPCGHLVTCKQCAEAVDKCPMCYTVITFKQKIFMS

[11] = tested on: XIP peptide (Xip251-270) binding; experiment: XIP fragment 251-270 binding compounds – biochemical, small-molecule microarray, fluorescence 635/667 nm, 0.1 µg/mL protein, primary screen (AID 1182); conditions: fluorescent protein binding, 635 nm, higher = more signal, called active from +8 up or from −8 down
[12] = tested on: XIP peptide (Xip251-270); experiment: compounds binding XIP fragment 251-270 – biochemical, small-molecule microarray, fluorescence 635/667 nm, 0.5 µg/mL protein, primary screen (AID 1183); conditions: fluorescence 635 nm, higher = more signal
[13] = blood-stage malaria parasite viability loss – strain 3D7, DAPI fluorescence, 100 nL, primary screen (AID 1184);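 also: parasites grown inside human red blood cells in medium with human serum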; conditions: P. falciparum 3D7 growth, 3 d, higher = more signal
[14] = target: Homeobox protein Hox-A13 (Mus musculus) (UniProt Q62424); experiment: disruptors of Hoxa13 oligonucleotide interaction – biochemical, fluorescence polarization, labeled oligonucleotide, primary screen (AID 1185); conditions: Hoxa13:DNA binding, 15 min, higher = more signal, called active from +8 up or from −8 down
Chain of Homeobox protein Hox-A13 (Mus musculus) (Q62424 whole entry, looked up): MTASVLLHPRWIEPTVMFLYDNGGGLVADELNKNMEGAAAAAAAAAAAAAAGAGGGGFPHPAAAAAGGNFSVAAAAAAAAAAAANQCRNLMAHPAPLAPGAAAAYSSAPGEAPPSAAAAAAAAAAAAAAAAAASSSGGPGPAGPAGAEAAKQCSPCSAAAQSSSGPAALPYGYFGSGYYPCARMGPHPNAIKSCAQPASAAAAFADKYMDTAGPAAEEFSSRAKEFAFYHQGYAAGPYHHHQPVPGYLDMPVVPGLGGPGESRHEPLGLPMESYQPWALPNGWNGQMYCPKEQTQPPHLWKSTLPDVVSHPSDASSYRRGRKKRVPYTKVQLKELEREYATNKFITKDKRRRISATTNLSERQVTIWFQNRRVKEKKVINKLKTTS

[15] = blockers of DNA damage checkpoint Chk1 activation – imaging, HeLa, hydroxyurea, phospho-Chk1 antibody, percent positive cells, primary screen (AID 1186); conditions: hydroxyurea-induced phospho-Chk1 immunofluorescence imaging, higher = more signal
[16] = blockers of DNA damage checkpoint Chk1 activation – imaging, HeLa, hydroxyurea, phospho-Chk1 nuclear intensity, primary screen (AID 1187); conditions: hydroxyurea-induced phospho-Chk1 immunofluorescence imaging, higher = more signal

| Compound | z-score [1] | z-score [2] | z-score [3] | composite z-score [4] | z-score [5] | z-score [6] | z-score [7] | z-score [8] | z-score [9] | composite z-score [10] | composite z-score [11] | composite z-score [12] | z-score [13] | z-score [14] | z-score [15] | z-score [16] |
| --- | --- | --- | --- | --- | --- | --- | --- | --- | --- | --- | --- | --- | --- | --- | --- | --- |
| O=C(NC1CC1)[C@@H]1c2ccccc2C(=O)N(Cc2ccccc2)[C@H]1c1ccc(CO)cc1 | 0.0991 | 0.172 (inactive) | -0.556 (inactive) | -0.0098 (inactive) | -0.149 (inactive) | 0.0831 (inactive) | 0.693 (inactive) | 1.58 (inactive) | 0.904 | 0.159 | 1.38 (inactive) | 0.752 | -1.55 | -2.86 (inactive) | -0.556 (inactive) | -0.679 (inactive) |
| CC(C)N1C(=O)[C@@]2(c3ccc([N+](=O)[O-])cc3)CC(=O)N(C3CCCCC3)[C@@H]2c2ccc(CO)cc21 | 1.86 | 0.833 (inactive) | 0.927 (inactive) | -13.8 (active) | -0.0065 (inactive) | -0.466 (inactive) | 0.026 (inactive) | -0.303 (inactive) | 0.833 | 0.0037 | 0.888 (inactive) | 0.287 | 0.501 | 0.0267 (inactive) | -0.135 (inactive) | -0.141 (inactive) |
| C=CC[C@H](OC(=O)Nc1ccc(OC)cc1)c1ccc(O)c2ccccc12 | -0.878 | -16.7 (active) | -6.07 (inactive) | -7.13 (inactive) | 1.82 (inactive) | -20 (active) | 0.852 (inactive) | 0.148 (inactive) | -4.15 | -0.0872 | -0.104 (inactive) | 0.616 | -1.36 | -0.0657 (inactive) | 0.936 (inactive) | 0.821 (inactive) |
| COCCOC(=O)N1C(=O)[C@@]2(c3cc(C#Cc4ccc(OC)cc4)ccc31)[C@H](C(=O)N1CCCCCCC1)[C@H]1C(=O)O[C@H](c3ccccc3)[C@H](c3ccccc3)N1[C@@H]2c1ccc(O)cc1 | 0.808 | -0.404 (inactive) | 0.0013 (inactive) | -0.458 (inactive) | 0.721 (inactive) | 0.868 (inactive) | -0.919 (inactive) | -1.22 (inactive) | -0.206 | -0.0501 | 1.73 (inactive) | 0.669 | -2.31 | 2.16 (inactive) | -0.29 (inactive) | -0.537 (inactive) |
| CC(C)NC(=O)[C@@]1(C)c2ccccc2C(=O)N(C(C)C)[C@H]1c1ccc(CO)cc1 | -1.1 | -0.106 (inactive) | -0.822 (inactive) | 0.127 (inactive) | 0.972 (inactive) | -0.553 (inactive) | 0.0378 (inactive) | -0.611 (inactive) | -0.43 | 0.0982 | 3.06 (inactive) | 0.884 | -0.568 | -2.26 (inactive) | 0.244 (inactive) | 0.246 (inactive) |
| O=C1O[C@H](c2ccccc2)[C@H](c2ccccc2)N2[C@H]1[C@@H](C(=O)O)[C@]1(C(=O)Nc3ccccc31)[C@H]2c1ccc(O)cc1 | -0.401 | 0.671 (inactive) | 0.186 (inactive) | -1.66 (inactive) | 1.53 (inactive) | 0.473 (inactive) | 0.293 (inactive) | -0.221 (inactive) | 0.494 | -0.237 | 0.624 (inactive) | 0.212 | -0.0758 | -5.84 (inactive) | 0.0422 (inactive) | -0.426 (inactive) |
| COC(=O)[C@@]1(Cc2ccc(OC)cc2)[C@H]2c3cc(C(=O)N(C)C)n(Cc4nc5ccccc5[nH]4)c3C[C@H]2CN1C(=O)c1ccccc1 | 0.014 | 1.03 (inactive) | -1.45 (inactive) | -0.291 (inactive) | -0.0982 (inactive) | 1.11 (inactive) | -0.614 (inactive) | -1.18 (inactive) | -2.51 | 0.382 | 0.469 (inactive) | 0.599 | -1.17 | -3.08 (inactive) | 0.399 (inactive) | 0.0842 (inactive) |
| CCOC(=O)C[C@H]1[C@H](OC(=O)Cc2ccc3c(c2)OCO3)[C@@H](NC(=O)C2CCCCC2)c2cc(OCCCO)ccc2N1C(=O)c1ccc2ccccc2n1 | 0.306 | -1.65 (inactive) | 0.773 (inactive) | -3.08 (inactive) | -1.93 (inactive) | 0.133 (inactive) | 0.777 (inactive) | 0.259 (inactive) | -0.338 | 0.302 | 1.35 (inactive) | 0.639 | -2.04 | -3.76 (inactive) | 0.404 (inactive) | -0.0148 (inactive) |
| CC(C)C(=C=CC[C@H](O)c1ccc(OCCO)cc1)C[C@H](O)c1cc(Cl)cc(Cl)c1O | 0.918 | -5.12 (inactive) | -1.31 (inactive) | -2.84 (inactive) | -0.21 (inactive) | -0.2 (inactive) | 1.14 (inactive) | 0.476 (inactive) | -0.576 | 0.0338 | 0.263 (inactive) | 0.746 | -2.74 | -1.35 (inactive) | -0.289 (inactive) | 0.18 (inactive) |
